Measured values: the supplement of paper PMC11732987, “Enantioselective OTUD7B fragment discovery through chemoproteomics screening and high-throughput optimisation” (Communications Chemistry, 2025)

Columns and labels:
Assay in all cases: log2 ratio of Biotin-Ahx-Ub-VS probe labelling (fragment/DMSO); higher = less target engagement (more negative = stronger competition), active = hit call of the paper (q ≤ 0.05, log2 ratio ≤ -1)
Details in all cases: compound concentration: 200 uM; treatment time: 3 h
OTUD6B = target: T1, OTUD6B (UniProt Q8N6M0)
T1 sequence (whole entry): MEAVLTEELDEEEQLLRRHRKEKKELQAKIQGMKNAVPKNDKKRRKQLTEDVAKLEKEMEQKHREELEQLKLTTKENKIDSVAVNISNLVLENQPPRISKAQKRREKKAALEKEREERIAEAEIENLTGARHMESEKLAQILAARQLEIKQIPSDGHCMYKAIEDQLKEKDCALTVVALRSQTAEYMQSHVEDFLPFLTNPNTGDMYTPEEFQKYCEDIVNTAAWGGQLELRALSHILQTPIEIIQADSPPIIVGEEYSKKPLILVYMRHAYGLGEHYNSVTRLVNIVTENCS
Outline: (§1)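 Global-median-normalised Spectronaut label-free quantities were compared by unpaired t-test, and values are average log2 ratios of fragment over vehicle. Only proteins with ≥2 unique peptides were used. HEK293T lysate (495 µg per sample) was treated in triplicate with fragment at 200 µM or vehicle for 3 h and then with Biotin-Ahx-Ub-VS at 0.5 µM final for 1 h. Labelled DUBs were then NeutrAvidin-enriched, digested with LysC and trypsin, and run by diaPASEF LC-MS/MS.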

OTUD7B = target: T2, OTUD7B (UniProt Q6GQQ9)
T2 sequence (whole entry): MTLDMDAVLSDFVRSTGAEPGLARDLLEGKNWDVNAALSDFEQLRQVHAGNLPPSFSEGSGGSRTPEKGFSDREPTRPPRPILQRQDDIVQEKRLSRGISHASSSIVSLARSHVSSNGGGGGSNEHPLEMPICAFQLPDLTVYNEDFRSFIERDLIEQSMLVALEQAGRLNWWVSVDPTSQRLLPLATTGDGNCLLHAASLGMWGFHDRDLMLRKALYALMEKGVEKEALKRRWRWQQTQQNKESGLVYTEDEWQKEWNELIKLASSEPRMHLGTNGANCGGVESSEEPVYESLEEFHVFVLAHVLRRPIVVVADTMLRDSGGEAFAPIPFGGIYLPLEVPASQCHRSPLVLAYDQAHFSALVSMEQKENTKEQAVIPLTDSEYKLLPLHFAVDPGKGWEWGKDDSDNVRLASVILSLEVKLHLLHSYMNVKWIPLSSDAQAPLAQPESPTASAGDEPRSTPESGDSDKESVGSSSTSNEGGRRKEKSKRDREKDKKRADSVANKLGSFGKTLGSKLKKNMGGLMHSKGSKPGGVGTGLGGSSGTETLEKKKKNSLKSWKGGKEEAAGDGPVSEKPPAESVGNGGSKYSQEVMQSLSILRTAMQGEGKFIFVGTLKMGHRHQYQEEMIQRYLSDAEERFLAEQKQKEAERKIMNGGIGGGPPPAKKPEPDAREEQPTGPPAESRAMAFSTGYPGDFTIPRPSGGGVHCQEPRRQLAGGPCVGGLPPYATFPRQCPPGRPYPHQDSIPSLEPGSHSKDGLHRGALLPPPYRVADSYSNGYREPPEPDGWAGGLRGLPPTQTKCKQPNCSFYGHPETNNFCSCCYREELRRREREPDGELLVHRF
Outline: as §1

PRPF8 = PRPF8 (UniProt Q6P2Q9)
Outline: as §1

PSMD7 = target: T3, PSMD7 (UniProt P51665)
T3 sequence (whole entry): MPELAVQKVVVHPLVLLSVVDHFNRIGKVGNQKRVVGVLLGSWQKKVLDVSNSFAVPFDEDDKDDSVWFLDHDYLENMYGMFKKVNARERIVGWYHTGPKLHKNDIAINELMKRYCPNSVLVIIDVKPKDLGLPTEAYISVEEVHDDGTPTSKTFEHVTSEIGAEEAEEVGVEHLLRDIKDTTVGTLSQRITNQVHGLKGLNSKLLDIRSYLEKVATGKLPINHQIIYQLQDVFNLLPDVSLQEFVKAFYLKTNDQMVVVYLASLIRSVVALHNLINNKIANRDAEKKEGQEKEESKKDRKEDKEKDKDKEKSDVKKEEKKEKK
Outline: as §1

UCHL1 = UCHL1 (UniProt P09936)
UCHL1, sequence (P09936 whole entry, looked up): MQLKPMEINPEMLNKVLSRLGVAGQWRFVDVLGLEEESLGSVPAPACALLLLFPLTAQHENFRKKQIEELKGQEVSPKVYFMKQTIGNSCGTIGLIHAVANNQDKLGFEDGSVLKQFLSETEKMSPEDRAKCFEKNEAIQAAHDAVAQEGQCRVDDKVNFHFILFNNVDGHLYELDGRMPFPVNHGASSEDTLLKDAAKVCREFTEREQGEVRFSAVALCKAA
Outline: as §1

UCHL3 = target: T4, UCHL3 (UniProt P15374)
T4 sequence (whole entry): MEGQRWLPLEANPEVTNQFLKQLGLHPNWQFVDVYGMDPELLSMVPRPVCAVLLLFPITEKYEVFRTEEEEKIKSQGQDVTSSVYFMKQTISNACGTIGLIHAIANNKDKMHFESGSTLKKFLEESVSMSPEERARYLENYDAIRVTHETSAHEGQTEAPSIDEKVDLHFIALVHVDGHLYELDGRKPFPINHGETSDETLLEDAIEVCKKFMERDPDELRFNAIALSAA
Outline: as §1

UCHL5 = target: T5, UCHL5 (UniProt Q9Y5K5)
T5 sequence (whole entry): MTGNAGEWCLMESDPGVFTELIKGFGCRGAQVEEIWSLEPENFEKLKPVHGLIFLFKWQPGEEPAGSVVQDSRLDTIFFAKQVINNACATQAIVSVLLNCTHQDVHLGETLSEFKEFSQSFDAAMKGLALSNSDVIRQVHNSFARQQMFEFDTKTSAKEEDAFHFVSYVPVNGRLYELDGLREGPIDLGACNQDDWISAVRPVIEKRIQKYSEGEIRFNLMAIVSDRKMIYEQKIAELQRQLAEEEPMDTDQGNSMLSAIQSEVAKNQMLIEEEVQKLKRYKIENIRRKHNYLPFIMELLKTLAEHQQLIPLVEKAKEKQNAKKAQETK
Outline: as §1

USP10 = USP10 (UniProt Q14694)
USP10, sequence (Q14694 whole entry): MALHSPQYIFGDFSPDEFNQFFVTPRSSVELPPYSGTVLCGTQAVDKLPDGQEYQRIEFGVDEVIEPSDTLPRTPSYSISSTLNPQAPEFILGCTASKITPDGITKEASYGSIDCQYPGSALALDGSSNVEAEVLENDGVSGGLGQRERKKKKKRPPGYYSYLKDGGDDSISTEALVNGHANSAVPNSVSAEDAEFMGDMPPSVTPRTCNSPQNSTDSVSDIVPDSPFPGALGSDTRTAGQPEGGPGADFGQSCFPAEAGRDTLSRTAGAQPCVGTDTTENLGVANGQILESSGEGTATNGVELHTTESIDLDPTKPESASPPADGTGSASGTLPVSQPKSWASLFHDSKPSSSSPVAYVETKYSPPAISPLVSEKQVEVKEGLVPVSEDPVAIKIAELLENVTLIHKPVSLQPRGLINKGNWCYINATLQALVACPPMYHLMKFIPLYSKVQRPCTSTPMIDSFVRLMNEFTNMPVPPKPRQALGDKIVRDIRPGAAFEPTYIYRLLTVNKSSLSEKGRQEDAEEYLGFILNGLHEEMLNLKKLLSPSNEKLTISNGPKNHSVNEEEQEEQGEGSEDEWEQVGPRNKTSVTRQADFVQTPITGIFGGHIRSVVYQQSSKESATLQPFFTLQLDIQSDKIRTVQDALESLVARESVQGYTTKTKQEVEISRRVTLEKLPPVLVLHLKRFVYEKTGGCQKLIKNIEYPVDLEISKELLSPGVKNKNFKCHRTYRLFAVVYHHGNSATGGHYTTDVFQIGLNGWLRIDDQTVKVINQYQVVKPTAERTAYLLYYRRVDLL
Outline: as §1

USP15 = target: T6, USP15 (UniProt Q9Y4E8)
T6 sequence (whole entry): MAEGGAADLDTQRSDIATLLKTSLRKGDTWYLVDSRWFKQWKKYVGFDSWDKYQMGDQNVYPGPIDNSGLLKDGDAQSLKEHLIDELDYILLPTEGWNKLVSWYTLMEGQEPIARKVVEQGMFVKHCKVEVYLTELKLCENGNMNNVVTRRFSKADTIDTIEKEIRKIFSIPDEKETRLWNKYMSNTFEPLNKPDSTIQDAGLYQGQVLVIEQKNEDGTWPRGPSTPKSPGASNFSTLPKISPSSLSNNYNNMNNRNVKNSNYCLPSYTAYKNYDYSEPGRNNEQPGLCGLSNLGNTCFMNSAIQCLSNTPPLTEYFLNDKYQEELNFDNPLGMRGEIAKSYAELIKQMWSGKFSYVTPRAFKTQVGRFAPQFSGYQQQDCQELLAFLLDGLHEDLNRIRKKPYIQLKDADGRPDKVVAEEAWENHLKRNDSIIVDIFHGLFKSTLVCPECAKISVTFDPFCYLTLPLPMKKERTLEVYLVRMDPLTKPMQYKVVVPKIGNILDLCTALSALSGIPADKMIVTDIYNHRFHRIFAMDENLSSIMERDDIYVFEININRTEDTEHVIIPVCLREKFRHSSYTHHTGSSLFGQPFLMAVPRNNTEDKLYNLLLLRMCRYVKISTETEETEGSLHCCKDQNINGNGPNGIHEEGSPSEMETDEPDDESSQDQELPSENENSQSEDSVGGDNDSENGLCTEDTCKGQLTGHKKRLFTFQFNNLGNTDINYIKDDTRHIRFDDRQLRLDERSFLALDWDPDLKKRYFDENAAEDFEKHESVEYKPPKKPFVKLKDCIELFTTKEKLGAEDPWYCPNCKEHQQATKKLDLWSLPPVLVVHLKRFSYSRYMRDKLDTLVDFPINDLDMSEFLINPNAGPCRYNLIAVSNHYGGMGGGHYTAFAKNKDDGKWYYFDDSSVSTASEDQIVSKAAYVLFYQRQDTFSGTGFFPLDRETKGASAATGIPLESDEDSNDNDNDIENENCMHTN
Outline: as §1

Measured: log2 ratio of Biotin-Ahx-Ub-VS probe labelling

O=C(CCl)NCc1cccc(F)c1
inactive: OTUD6B -0.0396 | OTUD7B -0.597 | PRPF8 -0.208 | PSMD7 -0.138 | UCHL3 0.227 | UCHL5 -0.0221 | USP10 -0.156 | USP15 -0.273
active: UCHL1 -1.24
